# Test system: Platelet-derived growth factor receptor alpha (Homo sapiens), P16234 [T674I]
# Conditions: at 0.1 µM
# Platelet-derived growth factor receptor alpha (Homo sapiens), P16234 [T674I], sequence (P16234 whole entry T674I): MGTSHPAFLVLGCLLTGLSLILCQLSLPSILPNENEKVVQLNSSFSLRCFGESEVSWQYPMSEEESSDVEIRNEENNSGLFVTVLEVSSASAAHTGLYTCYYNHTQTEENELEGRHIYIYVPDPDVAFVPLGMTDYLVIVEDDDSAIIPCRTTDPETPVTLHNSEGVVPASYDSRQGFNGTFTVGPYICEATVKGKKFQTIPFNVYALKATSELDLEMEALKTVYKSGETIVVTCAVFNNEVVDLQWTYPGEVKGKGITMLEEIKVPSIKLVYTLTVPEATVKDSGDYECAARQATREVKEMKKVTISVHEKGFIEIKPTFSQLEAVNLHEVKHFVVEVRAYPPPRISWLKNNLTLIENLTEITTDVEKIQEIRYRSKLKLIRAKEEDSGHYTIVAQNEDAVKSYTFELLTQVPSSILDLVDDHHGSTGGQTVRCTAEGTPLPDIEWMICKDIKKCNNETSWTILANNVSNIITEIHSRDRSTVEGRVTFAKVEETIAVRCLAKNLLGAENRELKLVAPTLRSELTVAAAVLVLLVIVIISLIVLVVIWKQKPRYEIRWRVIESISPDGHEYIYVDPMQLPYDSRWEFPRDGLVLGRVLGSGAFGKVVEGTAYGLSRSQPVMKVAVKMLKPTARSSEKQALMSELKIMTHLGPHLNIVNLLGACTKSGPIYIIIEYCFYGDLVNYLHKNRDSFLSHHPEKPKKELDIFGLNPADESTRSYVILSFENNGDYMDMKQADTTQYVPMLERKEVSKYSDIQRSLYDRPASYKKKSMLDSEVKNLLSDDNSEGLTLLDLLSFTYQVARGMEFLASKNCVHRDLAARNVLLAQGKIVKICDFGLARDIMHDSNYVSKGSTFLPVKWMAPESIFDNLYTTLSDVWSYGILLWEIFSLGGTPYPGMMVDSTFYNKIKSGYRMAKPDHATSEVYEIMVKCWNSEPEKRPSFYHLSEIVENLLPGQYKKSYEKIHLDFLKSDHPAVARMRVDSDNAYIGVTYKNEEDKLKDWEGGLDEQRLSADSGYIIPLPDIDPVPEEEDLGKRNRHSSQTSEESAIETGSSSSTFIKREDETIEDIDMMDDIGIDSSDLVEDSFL
row,SMILES,inhibition
1,CCC(=O)Nc1ccc(C)c(-c2ccc(C(=O)NCC3CC3)cc2)c1,3.93%
2,CN(C)CCOc1ccc(-c2cc(-c3ccc4c(c3)CCC4=NO)c(-c3ccncc3)o2)cc1,-0.07%
3,c1ccc(-c2n[nH]cc2-c2ccnc(-c3ccc(OCCN4CCOCC4)cc3)c2)nc1,5.25%
4,COc1cccc(/C=N/Nc2ncnc3c2cnn3-c2cccc(OC)c2)c1,2.59%
5,NCc1ccc(-n2c(-c3nonc3N)nc3cnccc32)cc1,8.3%
6,Cc1ccc(C(=O)NC2CCC2)cc1-c1ccc(C(=O)NCC2CC2)cc1,3.43%
7,COc1cc(Nc2ncc3c(C)nc(-c4cccc(Oc5ccccc5)c4)n3n2)cc(OC)c1OC,1.26%
8,Fc1ccc(-c2ncn(C3CCNCC3)c2-c2ccnc(Oc3ccc(F)c(F)c3)n2)cc1,1.08%
9,COC(=O)Nc1nc2ccc(Sc3ccc(NC(=O)Nc4cc(C(F)(F)F)ccc4F)cc3)cc2[nH]1,7.2%
10,NC(=O)c1cc(-c2ccc(F)cc2)cc(-c2ccncc2)c1N,4.18%
11,CN(C)CCCNc1nccc(-c2c(-c3ccc(F)cc3)nn3cc(C(F)(F)F)ccc23)n1,9.27%
12,CCc1nccc2c1nc(-c1nonc1N)n2CC,2.57%
13,COc1ccc(-c2ccc3c(NC(=O)C4CC4)n[nH]c3n2)cc1,3.4%
14,O=C1Nc2ccc(I)cc2C1=Cc1cc(Br)c(O)c(Br)c1,2.82%
15,O=C(Nc1n[nH]c2nc(-c3ccc(O)cc3)c(Br)cc12)C1CC1,7.49%
16,CS(=O)(=O)CCNCc1cc(-c2cc3c(Nc4ccc(OCc5cccc(F)c5)c(Cl)c4)ncnc3s2)cs1,8.52%
